# Values without a mark were called inactive. Calls of active or inactive are those of the source.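 How the source made its calls: active means IC50 below 10 µM at human M5 in a calcium flux test, acting as a negative modulator; inactive means the rest.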
# Target: Muscarinic acetylcholine receptor M5 (Homo sapiens) (UniProt P08912)
# Experiment: inhibition of ACh-evoked M5 calcium signal – cell-based, single concentration, human M5 (AID 743025)
# Conditions: CHO-K1 hM5, ACh EC80 calcium flux, Fluo-4; at 10 µM; active compounds read low
# Muscarinic acetylcholine receptor M5 (Homo sapiens), sequence (P08912 whole entry, looked up): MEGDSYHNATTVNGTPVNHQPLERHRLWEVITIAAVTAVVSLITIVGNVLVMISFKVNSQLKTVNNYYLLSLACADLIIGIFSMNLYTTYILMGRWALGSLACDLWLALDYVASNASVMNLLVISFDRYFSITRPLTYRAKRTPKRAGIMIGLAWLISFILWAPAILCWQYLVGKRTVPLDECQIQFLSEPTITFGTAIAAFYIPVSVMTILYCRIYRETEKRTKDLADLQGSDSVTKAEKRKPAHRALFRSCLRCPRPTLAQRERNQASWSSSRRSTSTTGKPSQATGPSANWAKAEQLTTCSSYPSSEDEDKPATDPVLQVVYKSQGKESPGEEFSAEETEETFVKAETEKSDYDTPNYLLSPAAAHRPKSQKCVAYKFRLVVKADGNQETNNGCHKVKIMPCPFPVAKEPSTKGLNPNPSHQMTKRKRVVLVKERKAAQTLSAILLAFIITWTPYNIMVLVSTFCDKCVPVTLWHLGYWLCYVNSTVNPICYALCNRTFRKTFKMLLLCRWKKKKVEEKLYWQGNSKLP
row,SMILES,activity remaining
1,O=C(c1ccc(F)cc1)N1CCN2C(=O)c3ccccc3C12c1ccc(Cl)cc1 (configuration not stated),78.8%
2,O=C(NCCNC(=O)c1ccccc1C(=O)c1ccc(F)cc1)c1ccccc1,86.1%
3,O=C(c1ccc(OC(F)(F)F)cc1)N1CCN2C(=O)c3ccccc3C12c1ccc(F)cc1 (configuration not stated),69.4%
4,O=C1c2ccccc2C(c2ccccc2)N1c1ccccc1 (configuration not stated),82.3%
5,O=C(c1ccccc1F)N1CCN2C(=O)c3ccccc3C12c1ccccc1 (configuration not stated),85.8%
6,Clc1ccc(C2(c3ccccc3)CCCN2)cc1 (configuration not stated),68.9%
7,O=C(c1ccc(F)c(F)c1)N1CCCN2C(=O)c3ccccc3C12c1ccc(Cl)cc1 (configuration not stated),80.4%
8,O=C(c1cccc(C(F)(F)F)c1)N1CCN2C(=O)c3ccccc3C12c1ccc(F)cc1 (configuration not stated),0.24% (active)
9,N#CC1(c2ccccc2)CCCN1C(=O)c1ccccc1 (configuration not stated),84.8%
10,O=C(c1ccc2c(c1)OCO2)N1CCN2C(=O)c3ccccc3C12c1ccc(Cl)cc1 (configuration not stated),8.65% (active)
11,O=C(c1ccc(C(F)(F)F)cc1)N1CCN2C(=O)c3ccccc3C12c1ccc(F)cc1 (configuration not stated),70.2%
12,O=C(c1ccc(F)c(F)c1)N1CCN2C(=O)c3ccccc3C12c1ccc(O)cc1 (configuration not stated),65.9%
13,O=C(c1ccccc1)N1CCN2C(=O)c3ccccc3C12c1ccc(Cl)cc1 (configuration not stated),1.2% (active)
14,COc1ccc(C23c4ccccc4C(=O)N2CCN3C(=O)c2cccc(C)c2)cc1 (configuration not stated),61.1%
15,O=C1c2ccccc2C2(c3ccccc3)Nc3ccccc3N12 (configuration not stated),81.8%
16,COc1ccc(C23c4ccccc4C(=O)N2CCN3C(=O)c2ccc(F)cc2)cc1 (configuration not stated),62.4%
17,O=C(Nc1ccccc1)N1CCN2C(=O)c3ccccc3C12c1ccccc1 (configuration not stated),85.4%
18,COc1ccc(C23c4ccccc4C(=O)N2CCN3C(=O)c2ccc(C)cc2)cc1 (configuration not stated),68.4%
19,CN(C)c1ccc(C(=O)N2CCN3C(=O)c4ccccc4C23c2ccc(Cl)cc2)cc1 (configuration not stated),82.9%
20,O=C(c1ccc(F)cc1)N1CCN2C(=O)c3ccccc3C12c1ccc(F)cc1 (configuration not stated),69.7%
21,O=C(c1ccc(OC(F)(F)F)cc1)N1CCN2C(=O)c3ccccc3C12c1ccc(Cl)cc1 (configuration not stated),1.2% (active)
22,O=C(c1ccc2c(c1)CCO2)N1CCN2C(=O)c3ccccc3C12c1ccc(Cl)cc1 (configuration not stated),71.1%

# — PubChem BioAssay AID743025 (Vanderbilt Specialized Chemistry Center, 2013)
